# Assay results reported in publication PMC5540273 (PLoS ONE, 2017).
# Several values for one entry are separate records, joined by “and”; a condition that tells them apart may be missing. Equal entries are not always repeated. Where two headings read alike, the source gives them in different places.
# Columns and labels:
# Conditions in all cases: n = 1
# [1] = system: PRKCQ
# [2] = system: PRKD1
# [3] = system: PRKD2
# [4] = system: PRKD3
# [5] = system: PRKG1
# [6] = system: PRKG2
# [7] = system: T1, PRKR
# T1 construct: gene EIF2AK2
# [8] = system: PRKX
# [9] = system: PRP4
# [10] = system: T2, PYK2
# T2 construct: gene PTK2B
# [11] = concentration: 1 μM, replicates: in singlicate
# [12] = concentration: 1 μM,replicates: in singlicate, 1 µM
# 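Note: KINOMEscan kinase panel screen.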
compound,measurement,setting,value
Cc1ccc(-c2cc(-c3c[nH]nc3-c3ccccn3)ccn2)cc1 [GW684088],%Inh,[1]; [11],1%
same,%Inh,[2]; [11],68%
same,%Inh,[3]; [11],62%
same,%Inh,[4]; [11],69%
same,%Inh,[5]; [11],0%
same,%Inh,[6]; [11],16%
same,%Inh,[7]; [11],24%
same,%Inh,[8]; [11],21%
same,%Inh,[9]; [11],27%
same,%Inh,[10]; [11],16%
Cc1cccc(-c2nc(Nc3ccc4[nH]ncc4c3)c3ccccc3n2)n1 [GW857175],%Inh,[1]; [11],27%
same,%Inh,[2]; [11],99.8%
same,%Inh,[3]; [11],99.9%
same,%Inh,[4]; [11],98.1%
same,%Inh,[5]; [11],0%
same,%Inh,[6]; [11],2%
same,%Inh,[7]; [11],0%
same,%Inh,[8]; [11],0%
same,%Inh,[9]; [11],13%
same,%Inh,[10]; [11],0%
Cn1ccc2ncnc(Oc3ccc(NC(=O)Nc4ccccc4)cc3)c21,%Inh,[1]; [11],13%
same,%Inh,[2]; [11],0%
same,%Inh,[3]; [11],2%
same,%Inh,[4]; [11],0%
same,%Inh,[5]; [11],7%
same,%Inh,[6]; [11],31%
same,%Inh,[7]; [11],0%
same,%Inh,[8]; [11],0%
same,%Inh,[9]; [11],0%
same,%Inh,[10]; [11],0%
Fc1cc(Cl)ccc1Nc1ccnc2cc(I)ccc12 [GW551191],%Inh,[1]; [11],18%
same,%Inh,[2]; [11],1%
same,%Inh,[3]; [11],0%
same,%Inh,[4]; [11],0%
same,%Inh,[5]; [11],5%
same,%Inh,[6]; [11],0%
same,%Inh,[7]; [11],0%
same,%Inh,[8]; [11],0%
same,%Inh,[9]; [11],13%
same,%Inh,[10]; [11],1%
Cc1c(Cn2ccn3c(=O)cc(N4CCOCC4)nc23)cccc1C(F)(F)F [GSK2289044],%Inh,[1]; [11],3%
same,%Inh,[2]; [11],6%
same,%Inh,[3]; [11],19%
same,%Inh,[4]; [11],0%
same,%Inh,[5]; [11],0%
same,%Inh,[6]; [11],9%
same,%Inh,[7]; [11],4%
same,%Inh,[8]; [11],25%
same,%Inh,[9]; [11],0%
same,%Inh,[10]; [11],0%
CC(C)(C)c1ccc(C(=O)Nc2cn3cc(-c4cccnc4)ccc3n2)cc1,%Inh,[1]; [11],22%
same,%Inh,[2]; [11],21%
same,%Inh,[3]; [11],14%
same,%Inh,[4]; [11],5%
same,%Inh,[5]; [11],7%
same,%Inh,[6]; [11],26%
same,%Inh,[7]; [11],0%
same,%Inh,[8]; [11],10%
same,%Inh,[9]; [11],22%
same,%Inh,[10]; [11],7%
C[C@@H]1CCCCN1c1cc(-c2ccc3c(N)n[nH]c3c2)nc(N)n1 [GSK2258759],%Inh,[1]; [11],0%
same,%Inh,[2]; [11],0%
same,%Inh,[3]; [11],3%
same,%Inh,[4]; [11],0%
same,%Inh,[5]; [11],0%
same,%Inh,[6]; [11],14%
same,%Inh,[7]; [11],21%
same,%Inh,[8]; [11],15%
same,%Inh,[9]; [11],1%
same,%Inh,[10]; [11],0%
Cc1cccc(-c2cc(Nc3ccncc3)c3ccccc3n2)n1 [GSK223675],%Inh,[1]; [11],0%
same,%Inh,[2]; [11],91.1%
same,%Inh,[3]; [11],96%
same,%Inh,[4]; [11],100%
same,%Inh,[5]; [11],0%
same,%Inh,[6]; [11],0%
same,%Inh,[7]; [11],0%
same,%Inh,[8]; [11],16%
same,%Inh,[9]; [11],19%
same,%Inh,[10]; [11],14%
COc1ccccc1CNC(=O)c1cc(C(=O)c2ccccc2C)c[nH]1 [GSK364507],%Inh,[1]; [11],0%
same,%Inh,[2]; [11],9%
same,%Inh,[3]; [11],1%
same,%Inh,[4]; [11],5%
same,%Inh,[5]; [11],1%
same,%Inh,[6]; [11],2%
same,%Inh,[7]; [11],0%
same,%Inh,[8]; [11],7%
same,%Inh,[9]; [11],23%
same,%Inh,[10]; [11],7%
COc1ccc(Nc2nccc(-c3cccc(NC(=O)c4cc5cc(F)ccc5[nH]4)c3)n2)cc1 [GSK1229782],%Inh,[1]; [11],12%
same,%Inh,[2]; [11],10%
same,%Inh,[3]; [11],11%
same,%Inh,[4]; [11],24%
same,%Inh,[5]; [11],10%
same,%Inh,[6]; [11],0%
same,%Inh,[7]; [11],10%
same,%Inh,[8]; [11],46%
same,%Inh,[9]; [11],66%
same,%Inh,[10]; [11],21%
Clc1cc(Cl)cc(Nc2ccnc(Nc3cc(Cl)cc(Cl)c3)n2)c1 [GSK175726],%Inh,[1]; [11],0%
same,%Inh,[2]; [11],0%
same,%Inh,[3]; [11],12%
same,%Inh,[4]; [11],0%
same,%Inh,[5]; [11],0%
same,%Inh,[6]; [11],12%
same,%Inh,[7]; [11],14%
same,%Inh,[8]; [11],10%
same,%Inh,[9]; [11],6%
same,%Inh,[10]; [11],19%
Nc1nc(-c2nccs2)c(-c2ccnc3ccccc23)s1 [GW693542],%Inh,[1]; [11],39%
same,%Inh,[2]; [11],42%
same,%Inh,[3]; [11],14%
same,%Inh,[4]; [11],12%
same,%Inh,[5]; [11],8%
same,%Inh,[6]; [11],0%
same,%Inh,[7]; [11],0%
same,%Inh,[8]; [11],10%
same,%Inh,[9]; [11],20%
same,%Inh,[10]; [11],16%
CC(=O)Nc1nc2cnc(Nc3cc(NC(=O)c4cccc(CCC#N)c4)ccc3C)nc2s1,%Inh,[1]; [11],9%
same,%Inh,[2]; [11],0%
same,%Inh,[3]; [11],2%
same,%Inh,[4]; [11],12%
same,%Inh,[5]; [11],15%
same,%Inh,[6]; [11],10%
same,%Inh,[7]; [11],8%
same,%Inh,[8]; [11],13%
same,%Inh,[9]; [11],1%
same,%Inh,[10]; [11],0%
Cc1ccc(NC(=O)Nc2cccc(Cl)c2)cc1-c1ccc(C(=O)Nc2ccncc2)cc1 [GSK1398468],%Inh,[1]; [11],11%
same,%Inh,[2]; [11],0%
same,%Inh,[3]; [11],1%
same,%Inh,[4]; [11],22%
same,%Inh,[5]; [11],1%
same,%Inh,[6]; [11],0%
same,%Inh,[7]; [11],1%
same,%Inh,[8]; [11],80%
same,%Inh,[9]; [11],47%
same,%Inh,[10]; [11],0%
Fc1cc(Cl)ccc1Nc1ccnc2cc(-c3ccc(CN4CCCCC4)o3)ccc12 [GW560116],%Inh,[1]; [11],0%
same,%Inh,[2]; [11],0%
same,%Inh,[3]; [11],0%
same,%Inh,[4]; [11],0%
same,%Inh,[5]; [11],0%
same,%Inh,[6]; [11],0%
same,%Inh,[7]; [11],0%
same,%Inh,[8]; [11],0%
same,%Inh,[9]; [11],21%
same,%Inh,[10]; [11],0%
O=C(Nc1ccccc1)Nc1cccc(Oc2ccc3nccn3n2)c1,%Inh,[1]; [11],10%
same,%Inh,[2]; [11],0%
same,%Inh,[3]; [11],7%
same,%Inh,[4]; [11],0%
same,%Inh,[5]; [11],4%
same,%Inh,[6]; [11],0%
same,%Inh,[7]; [11],0%
same,%Inh,[8]; [11],0%
same,%Inh,[9]; [11],26%
same,%Inh,[10]; [11],60%
CN(C)CCN(C)C(=O)c1cc(-c2ccncc2)c(-c2ccc(Cl)c(O)c2)o1.Cl.Cl [SB-710397],%Inh,[1]; [11],3%
same,%Inh,[2]; [11],0%
same,%Inh,[3]; [11],57%
same,%Inh,[4]; [11],12%
same,%Inh,[5]; [11],0%
same,%Inh,[6]; [11],0%
same,%Inh,[7]; [11],0%
same,%Inh,[8]; [11],0%
same,%Inh,[9]; [11],60%
same,%Inh,[10]; [11],12%
Cc1ccc(NC(=O)Nc2cccc(C(F)(F)F)c2)cc1 [GSK955403],%Inh,[1]; 1 µM,24%
same,%Inh,[2]; 1 µM,18%
same,%Inh,[3]; 1 µM,0%
same,%Inh,[4]; 1 µM,1%
same,%Inh,[5]; 1 µM,19%
same,%Inh,[6]; 1 µM,0%
same,%Inh,[7]; 1 µM,13%
same,%Inh,[8]; 1 µM,1%
same,%Inh,[9]; 1 µM,10%
same,%Inh,[10]; 1 µM,0%
CSc1nn2c(=O)cc(N3CCOCC3)nc2n1Cc1cccc(C(F)(F)F)c1C [GSK2363608],%Inh,[1]; [12],0% and 66%
same,%Inh,[3]; [12],7% and 4%
same,%Inh,[4]; [12],21% and 0%
same,%Inh,[5]; [12],39% and 1%
same,%Inh,[6]; [12],16% and 0%
same,%Inh,[7]; [12],5% and 0%
same,%Inh,[8]; [12],36% and 0%
same,%Inh,[9]; [12],32% and 12%
same,%Inh,[10]; [12],0% and 17%
